High-throughput results (PubChem BioAssay)
PNC assembly inh = High Content Assay for Compounds that inhibit the Assembly of the Perinucleolar Compartment. PC3M PTB-GFP, PNC prevalence imaging, 16 h; hits give low values. activity change (PNC), negative = inhibition, % at 10 µM. actives 3.1% (n = 140,000). AID 2417, 2010;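 active = readout at or below -70, meaning at least 70% loss of cells showing the perinucleolar compartment, a nuclear body marking cancer cells; inconclusive = readout between -30 and a set limit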;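 also: plate controls were DMSO wells for no effect and camptothecin positive control wells for full effect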
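Compounds are pinned in duplicate onto adhered PC3M cells stably expressing GFP-tagged PTB and incubated 16 h at 37 C. Cells are then fixed, nuclei stained with Hoechst, and PNC-positive cells counted.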
IMPase Li inh = qHTS Assay for Identifying the Cell-Membrane Permeable IMPase Inhibitors: Potentiation with Lithium | AID 1457, 2008 | actives 0.35% (n = 210,000) | Potency, µM (doses to about 59.4 µM), inactives show at the top dose activity, negative = IMPase inhibition, actives largely listed as inhibitors | CHO-M1 cells, IP1 TR-FRET (IP-One), carbachol + lithium;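 also: IP1 builds up when IMPase is blocked and the TR-FRET signal falls; potency is read from the fitted curve at half-maximal effect; plate controls were basal vehicle for no effect and high inhibitor control for full effect; nearly all actives have a fitted effect of over 50% in size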
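Concentration–response in CHO-M1 cells, lithium-potentiated; 30 min at 37C. IP1 detected by competitive TR-FRET after 10 min lysis at RT. Hill-fitted AC50.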
IMPase cell inh = qHTS Assay for Identifying the Cell-Membrane Permeable IMPase Inhibitors; Inositol monophosphatase 1 (Rattus norvegicus), P97697; CHO-M1 cells, IP1 accumulation, HTRF TR-FRET ratio; inhibition (IP1 accumulation), % at 46.1 µM; 120,000 tested, under 10 active; active = well fitted curve in the direction sought with a large enough effect in the signal ratio, not every such curve was filed as active; inconclusive = small, poorly fitted or top-dose-only effect, or a change in a side signal; inactive = no such curve, though single readings can be large or run the other way; the % refers to the signal ratio;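 also: cells stimulated with carbachol in lithium chloride buffer; plate controls were DMSO basal wells for no effect and reference inhibitor wells for full effect; higher means more IMPase inhibition seen as more IP1 and lower FRET ratio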
Target sequence (P97697 whole entry, looked up): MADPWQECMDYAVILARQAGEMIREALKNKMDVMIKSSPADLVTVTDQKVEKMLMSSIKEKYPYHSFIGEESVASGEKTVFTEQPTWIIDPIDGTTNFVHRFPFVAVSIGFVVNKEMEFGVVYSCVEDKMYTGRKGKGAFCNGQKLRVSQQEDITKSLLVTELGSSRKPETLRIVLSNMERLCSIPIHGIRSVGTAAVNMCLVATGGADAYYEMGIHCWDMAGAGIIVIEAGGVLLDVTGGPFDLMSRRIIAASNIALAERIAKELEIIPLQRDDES
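Carbachol-driven Gq signalling in CHO-M1 cells (2000/well) generates IP1. Compounds that block IMPase raise IP1 and so reduce the FRET signal from Eu-anti-IP1 and d2-IP1 after a 10 min room-temperature lysis.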
NPSR antag = qHTS Assay for Antagonists of the Neuropeptide S Receptor: cAMP Signal Transduction. CHO-NPSR cells, cAMP TR-FRET, antagonist mode. actives 1% (n = 220,000). Potency, µM (highest dose often 38.3 µM), for the others: top-dose activity change, negative = inhibition, most hits filed as inhibitors. Q6W5P4. AID 1461, 2008; also: potency is read from the fitted curve at half-maximal effect; % is scaled to controls: 0 for no effect and ±100 for the full control effect; nearly all actives have a fitted effect of over 50% in size
Target sequence (Q6W5P4 whole entry, looked up): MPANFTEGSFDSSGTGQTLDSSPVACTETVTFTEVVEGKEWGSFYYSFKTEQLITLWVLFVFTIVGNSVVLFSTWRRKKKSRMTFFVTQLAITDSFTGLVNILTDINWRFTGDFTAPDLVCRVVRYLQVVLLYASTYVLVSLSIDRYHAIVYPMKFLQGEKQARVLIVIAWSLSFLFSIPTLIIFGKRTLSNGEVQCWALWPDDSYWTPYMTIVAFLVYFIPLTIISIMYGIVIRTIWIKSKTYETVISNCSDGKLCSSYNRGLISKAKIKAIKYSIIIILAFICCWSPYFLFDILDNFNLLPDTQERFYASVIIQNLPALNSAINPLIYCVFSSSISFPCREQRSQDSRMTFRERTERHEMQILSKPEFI
HTT cytoprotect = qHTS Multiplex Assay to Identify Dual Action Probes in a Cell Model of Huntington: Cytoprotection (ATP). actives 0.14% (n = 230,000). PC12 HTT-Q103 induced, cytoprotection, ATP luminescence, 40 h. Potency, µM (doses to about 56.4 µM), inactives show cytoprotection (ATP increase), actives largely listed as activators; also: potency is read from the fitted curve at half-maximal effect; % of control where 0% means no effect; nearly all actives have a fitted effect of over 45% in size
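Rat PC12, Q103 Htt exon1-GFP fusion, ecdysone promoter; tebufenozide inducer 100 nM final; compound titration; qHTS, 1500 cells/well; ATPlite luminescent read.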
HttQ103 aggreg = qHTS Multiplex Assay to Identify Dual Action Probes in a Cell Model of Huntington: Aggregate Formation (GFP) | PC12 HttQ103-GFP aggregates, Acumen cytometry, 40 h | Potency, µM (doses to about 46.1 µM), without a hit: at the highest dose activity change, negative = inhibition, hits mostly inhibitors | actives 1.1% (n = 220,000); also: potency is read from the fitted curve at half-maximal effect; % is scaled to controls: 0 for no effect and ±100 for the full control effect; nearly all actives have a fitted effect of over 60% in size
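Ecdysone-promoter PC12 model expressing HTT exon 1 Q103 fused to GFP, induced by tebufenozide at 100 nM final. Compounds titrated; aggregates sized 1–25 µm scored on a 488 nm laser cytometer.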
* hit, by the source's call; ? = inconclusive; . = not tested or not shown; ! = a repeat was not active; [ ] = dose if it differs, or a comment. The list is not random: actives were taken first. Their share in the collection is about 3.4%. Unless noted, calls follow the shape of the dose curve; as a rule, active = well fitted curve in the direction sought with a large enough effect; inconclusive = small, poorly fitted or top-dose-only effect, or another doubt; inactive = no such curve, though single readings can be large; an effect the other way counts as inactive or inconclusive.

SMILES | PNC assembly inh | IMPase Li inh | IMPase cell inh | NPSR antag | HTT cytoprotect | HttQ103 aggreg
COc1ccccc1-c1nc(-c2ccc(C)nc2OC)no1 | -98* | 6% | -6 | 15%[46.1 µM] | -21% | -7%
C1CCCNCC1 | . | 8% | . | . | -24% | .
CCc1nc(SCC(=O)Nc2nc3c(s2)CCCC3)c2ccccc2n1 | -8 | 10µM* | ? | 10%[46.1 µM] | 25µM* | .
O=C(NCc1ccco1)c1ccccc1NS(=O)(=O)c1ccc(Br)s1 | -4 | -3%[38.3 µM] | 6 | 5%[46.1 µM] | -53% | 18µM*
O=C(O)/C=C/c1ccc2noc(-c3ccccc3)c2c1 | . | 7% | . | -29% | -24% | 4µM*
Cc1nc(NCCO)c2nc(-c3ccccc3)n(CC3CCN(C)CC3)c2n1 | . | -15% | . | . | -36% | .
O=S(=O)(NC1CCCC1)c1ccc(S(=O)(=O)NC2CCCC2)cc1 | ? | -16%[38.3 µM] | 6 | -3%[7.67 µM] | -4% | -17%
COCCn1c(N2CCN(c3ccccc3)CC2)nc2c1c(=O)n(C)c(=O)n2C | . | 19% | . | 20% | 2µM* | 19%[9.22 µM]
Cc1ccc2oc(=O)c3c4cc(O)c(O)c(C)c4oc3c2c1 | . | -1% | . | . | -39% | .
C#CCSc1nc(-c2cccs2)ccc1C#N | ? | 17%[38.3 µM] | ? | 0%[46.1 µM] | -10%[10 µM] | -28%
CCN1/C(=C/C=C/C=C/c2sc3ccccc3[n+]2CC)Sc2ccccc21 | 51 | -3% | . | 7.9µM* | -99% | 4µM*
CC1(C)Cc2nc3oc4c(N5CCOCC5)ncnc4c3cc2CO1 | -109* | 11%[38.3 µM] | 8 | 9%[46.1 µM] | -4% | -6%
CCCCCCCCCCCCCCCCn1cc[n+](C)c1 | . | 29% | . | ? | -41%[10 µM] | 13µM*!
COc1ccc(C(=O)c2oc3ccc(OC)cc3c2N)cc1 | 13 | 5% | -14 | -7% | 19%[10 µM] | 19%
CCCn1c(C(C)NC(C)=O)nc2ccccc21 (stereo not drawn) | ? | 10%[38.3 µM] | -2 | 2%[46.1 µM] | -13% | -12%
CC(C)(C)C(=O)CNS(=O)(=O)c1ccc(S(=O)(=O)NC2CCCC2)cc1 | -82* | -1% | -5 | -7%[46.1 µM] | -10%[10 µM] | -21%
O=C(Nc1ccc(Cl)cc1)N1CCC(c2nc(-c3ccccc3Cl)no2)CC1 | 12 | 41%[38.3 µM] | 7 | ? | -25% | 11µM*
CCOC(=O)c1sc(=NC(=O)c2ccccc2)n(C)c1C | . | -6% | . | ? | -123% | 10%
COc1ccc(C(=O)C[n+]2cc(-c3ccc(OC)cc3)n3c2CCCC3)cc1 | . | 20% | . | 4% | 3%[10 µM] | 10µM*
O=C(N/N=C/c1ccc(F)cc1)c1c(O)c2ccccc2[nH]c1=O | 19 | . | -2 | 8%[46.1 µM] | -51%[10 µM] | 3.5µM*
O=C(O)c1cccc(N2C(=O)/C(=C/c3ccc(SCc4ccc(Cl)cc4)o3)SC2=S)c1 | . | 8% | . | -30% | 20µM* | 6%
N#Cc1cc2c(=O)n3ccccc3nc2n(CCN2CCOCC2)c1=O | -12 | 1%[38.3 µM] | -3 | 4%[46.1 µM] | 0% | -10%
N#CC(C#N)=C1C=CC=CN1/C(=C\c1ccco1)C(=O)c1ccccc1 | -2 | 35% | 16 | ? | ? | 3.2µM*
CC(C)N(C(=O)COC(=O)c1ccccc1C(=O)c1ccc(Cl)c([N+](=O)[O-])c1)C(C)C | . | 22% | . | ? | -26% | ?
Cc1nn(C)c(C)c1NC(=O)CSc1nc(Cc2ccccc2)nc2c1cnn2-c1ccccc1 | . | . | . | . | -10%[10 µM] | .
SMILES | PNC assembly inh | IMPase Li inh | IMPase cell inh | NPSR antag | HTT cytoprotect | HttQ103 aggreg
COc1cc(/C=C/c2[nH]c(=O)[nH]c(=O)c2[N+](=O)[O-])ccc1OCCC(C)C | . | -1% | . | -8% | 13µM* | ?
COc1ccc(S(=O)(=O)NCc2ccccn2)cc1 | -14 | 28%[38.3 µM] | 3 | 14%[46.1 µM] | 18% | 3%
N#Cc1cccc(NC(=O)N2CC[C@@]3(CCCN(S(=O)(=O)c4ccccc4)C3)C2)c1 | . | 3% | . | . | -29% | .
Cc1ccc2c(c1)C(O)(CC(=O)/C=C/C=C/c1ccccc1)C(=O)N2 (stereo not drawn) | -92* | 8% | . | -5% | -17%[0.074 µM] | 9%
CCCCC[C@H](O)CC[C@H]1[C@H](O)CC(=O)[C@@H]1CCCCCCC(=O)O | . | -3% | . | . | ? | .
O=[N+]([O-])c1cnc2ccccn12 | . | . | . | 12% | 4µM* | 7%[9.22 µM]
O=S(=O)(Nc1ccc(Cc2ccncc2)cc1)c1ccc(Cl)c(Cl)c1 | 2 | 29%[38.3 µM] | 19 | -29%[46.1 µM] | -60% | 11µM*
O=C1CC(C(=O)Nc2ccc(Cl)cc2[N+](=O)[O-])C2(CCCCC2)O1 (stereo not drawn) | -84* | -2% | . | 14% | -5%[10 µM] | 32%
CCCn1c(N)c(NCCN2CCOCC2)c(=O)n(CC(=O)NCc2ccccc2)c1=O | . | 11% | . | 8% | -12%[10 µM] | -3%
Cc1nn(C(C)(C)C)c(OC(=O)c2cccs2)c1S(=O)(=O)c1ccccc1 | 34 | 21%[38.3 µM] | 5 | -23%[46.1 µM] | -16%[0.074 µM] | 13µM*
CCCn1c(N2CCN(C(=O)Nc3ccccc3)CC2)nc2ccccc21 | . | 2% | . | 31% | 0%[10 µM] | 10%[9.22 µM]
O=S(=O)(c1ccc(Br)s1)N1CCc2ccccc2C1 | -119* | 20% | 13 | -15% | -5%[0.074 µM] | -30%
CCOC(=O)[C@]1(C(NC(=O)OC)c2cccc(F)c2)CCCC1=O (stereo partly drawn) | . | . | . | . | -19%[10 µM] | .
CCC(CO)Nc1ncc([N+](=O)[O-])cc1C#N (stereo not drawn) | 16 | -5% | 2 | 4%[46.1 µM] | -47%[10 µM] | -1%
COc1ccc(NC2=NCC(Cc3ccc(Br)cc3)S2)cc1 (stereo not drawn) | -92* | -7% | . | -33% | . | 1%
CCCCC(CC)COCC1CO1 (stereo not drawn) | . | 12% | . | . | 4% | .
CCCCOc1ccc(-c2c(C(=O)Nc3ccccc3)c(C)[nH]c(=S)c2C#N)cc1 | . | 8.9µM* | . | 10µM* | 20% | 2%
CCOC(=O)C1=C(C)NC(=O)NC1c1ccc(OCC(N)=O)cc1 (stereo not drawn) | -100* | 1% | -7 | -6%[46.1 µM] | 42%[10 µM] | -14%
CCCCc1ccc(NC(=O)CC(C)=O)cc1 | -127* | 0%[38.3 µM] | -6 | -1%[46.1 µM] | -22% | -6%
COc1ccccc1NC(=O)c1sc(NC(=O)c2ccco2)c(C#N)c1C | 34 | 26%[38.3 µM] | -9 | -1%[46.1 µM] | -1% | -8%
CC1=C/C(=N\NC(=S)Nc2cccnc2)CC(C)(C)C1 | . | 8% | . | 1.3µM* | -56%[10 µM] | ?
